# Data published in article PMC7862700, “An all-to-all approach to the identification of sequence-specific readers for epigenetic DNA modifications on cytosine”.
# Experiments:
# Experiment in all cases: DAPPL (digital affinity profiling via proximity ligation, sequencing); 10 mM Tris-HCl pH 7.5, 50 mM NaCl, 1 mM DTT, 4% glycerol, room temperature, 30 min; GST-TFs on glutathione beads, 16-mer random dsDNA library, 0.1% formaldehyde crosslink after washing; high values mean tight binding
# [1] = molecular target: T1, FLI1 (Homo sapiens, UniProt Q01543 1-452); details: protein: recombinant; tags: N-terminal GST; dsDNA, one strand shown
# T1 sequence: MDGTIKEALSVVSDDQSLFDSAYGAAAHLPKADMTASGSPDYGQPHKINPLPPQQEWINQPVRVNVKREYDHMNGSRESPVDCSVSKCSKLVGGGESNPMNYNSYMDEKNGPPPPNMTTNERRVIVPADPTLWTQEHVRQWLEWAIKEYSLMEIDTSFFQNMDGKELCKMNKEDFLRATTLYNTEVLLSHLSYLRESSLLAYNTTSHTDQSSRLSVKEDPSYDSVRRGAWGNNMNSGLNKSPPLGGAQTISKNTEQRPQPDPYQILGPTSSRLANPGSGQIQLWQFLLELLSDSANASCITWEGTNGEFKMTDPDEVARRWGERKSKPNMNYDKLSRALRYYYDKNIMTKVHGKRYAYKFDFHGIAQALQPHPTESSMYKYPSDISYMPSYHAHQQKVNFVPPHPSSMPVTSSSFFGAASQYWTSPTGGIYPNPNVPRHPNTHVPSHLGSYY
# Outline: (§1)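 Binding signal is defined as a hexamer's read frequency for one factor over its frequency for the tag-only sample. To obtain reads, GST-fused human transcription factors were expressed in yeast, captured on glutathione beads, barcoded with DNA and pooled with that sample. Pools met 200 nmole of a 16-mer random double-stranded DNA library in Tris/NaCl/DTT/glycerol buffer for 30 min at room temperature before washing, 0.1% formaldehyde crosslinking, proximity ligation (BsaI/T4 ligase, 1 h, 37 °C), PCR and Illumina NextSeq500 sequencing.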
# [2] = molecular target: T2, ELK1 (Homo sapiens, UniProt P19419 1-428); details: protein: recombinant; tags: N-terminal GST; dsDNA, one strand shown
# T2 sequence: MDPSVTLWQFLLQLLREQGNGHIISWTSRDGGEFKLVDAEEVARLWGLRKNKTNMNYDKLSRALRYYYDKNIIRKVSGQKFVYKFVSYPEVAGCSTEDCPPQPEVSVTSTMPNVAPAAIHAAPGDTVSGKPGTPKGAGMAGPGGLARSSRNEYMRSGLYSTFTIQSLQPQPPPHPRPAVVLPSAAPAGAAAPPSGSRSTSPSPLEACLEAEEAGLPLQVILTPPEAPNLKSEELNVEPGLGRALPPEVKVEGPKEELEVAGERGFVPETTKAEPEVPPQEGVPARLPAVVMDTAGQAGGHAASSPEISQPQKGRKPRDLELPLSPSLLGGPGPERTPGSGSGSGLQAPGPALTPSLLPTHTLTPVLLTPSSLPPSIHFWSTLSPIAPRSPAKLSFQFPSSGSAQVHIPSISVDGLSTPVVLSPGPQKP
# Outline: as §1
# [3] = molecular target: T3, GABPA (Homo sapiens, UniProt Q06546 1-454); details: protein: recombinant; tags: N-terminal GST; dsDNA, one strand shown
# T3 sequence: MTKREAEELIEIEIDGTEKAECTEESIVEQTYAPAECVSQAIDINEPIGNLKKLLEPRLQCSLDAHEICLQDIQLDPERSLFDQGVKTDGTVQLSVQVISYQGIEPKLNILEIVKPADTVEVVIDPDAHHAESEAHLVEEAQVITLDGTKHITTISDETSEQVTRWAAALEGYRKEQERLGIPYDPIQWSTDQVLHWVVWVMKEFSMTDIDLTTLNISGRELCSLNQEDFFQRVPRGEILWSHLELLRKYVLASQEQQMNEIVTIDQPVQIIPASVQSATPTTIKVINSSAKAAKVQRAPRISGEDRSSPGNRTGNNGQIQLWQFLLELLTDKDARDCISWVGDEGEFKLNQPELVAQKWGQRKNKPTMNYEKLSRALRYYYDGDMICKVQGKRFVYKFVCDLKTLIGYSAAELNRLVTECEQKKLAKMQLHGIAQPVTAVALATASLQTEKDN
# Outline: as §1
# [4] = molecular target: T4, ERG (Homo sapiens, UniProt P11308 1-479); details: protein: recombinant; tags: N-terminal GST; dsDNA, one strand shown
# T4 sequence: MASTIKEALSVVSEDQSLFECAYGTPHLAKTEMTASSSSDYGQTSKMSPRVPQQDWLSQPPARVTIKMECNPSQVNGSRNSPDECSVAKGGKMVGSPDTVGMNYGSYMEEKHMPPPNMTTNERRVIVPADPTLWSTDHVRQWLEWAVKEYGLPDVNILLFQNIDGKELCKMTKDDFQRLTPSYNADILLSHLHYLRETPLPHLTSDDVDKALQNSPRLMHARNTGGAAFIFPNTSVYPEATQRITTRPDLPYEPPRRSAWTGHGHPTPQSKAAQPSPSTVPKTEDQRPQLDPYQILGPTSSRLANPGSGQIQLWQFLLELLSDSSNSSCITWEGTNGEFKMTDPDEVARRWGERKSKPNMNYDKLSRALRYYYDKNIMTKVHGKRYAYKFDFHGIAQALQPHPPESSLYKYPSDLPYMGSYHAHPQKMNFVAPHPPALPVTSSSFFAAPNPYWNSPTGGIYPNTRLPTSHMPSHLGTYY
# Outline: as §1
# [5] = molecular target: ELF1 (Homo sapiens, UniProt P32519 1-619); details: protein: recombinant; tags: N-terminal GST; dsDNA, one strand shown
# ELF1, sequence (P32519 whole entry): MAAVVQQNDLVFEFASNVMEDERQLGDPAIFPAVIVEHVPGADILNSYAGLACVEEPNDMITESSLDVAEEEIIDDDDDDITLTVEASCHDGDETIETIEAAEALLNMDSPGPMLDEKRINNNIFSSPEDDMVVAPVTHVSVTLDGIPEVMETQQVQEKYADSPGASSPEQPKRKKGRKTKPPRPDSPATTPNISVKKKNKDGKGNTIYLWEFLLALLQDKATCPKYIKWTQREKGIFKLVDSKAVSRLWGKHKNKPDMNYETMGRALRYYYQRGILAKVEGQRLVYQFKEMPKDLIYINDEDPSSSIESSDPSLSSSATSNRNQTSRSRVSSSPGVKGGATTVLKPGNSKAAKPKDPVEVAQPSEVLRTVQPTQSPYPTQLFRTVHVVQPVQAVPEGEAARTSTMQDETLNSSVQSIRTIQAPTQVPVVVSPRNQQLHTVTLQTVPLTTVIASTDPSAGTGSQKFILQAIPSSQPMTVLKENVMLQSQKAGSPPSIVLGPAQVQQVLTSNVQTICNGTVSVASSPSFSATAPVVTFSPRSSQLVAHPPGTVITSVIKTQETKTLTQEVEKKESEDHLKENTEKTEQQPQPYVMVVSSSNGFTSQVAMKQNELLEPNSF
# Outline: as §1
# [6] = molecular target: T5, EHF (Homo sapiens, UniProt Q9NZC4 1-300); details: protein: recombinant; tags: N-terminal GST; dsDNA, one strand shown
# T5 sequence: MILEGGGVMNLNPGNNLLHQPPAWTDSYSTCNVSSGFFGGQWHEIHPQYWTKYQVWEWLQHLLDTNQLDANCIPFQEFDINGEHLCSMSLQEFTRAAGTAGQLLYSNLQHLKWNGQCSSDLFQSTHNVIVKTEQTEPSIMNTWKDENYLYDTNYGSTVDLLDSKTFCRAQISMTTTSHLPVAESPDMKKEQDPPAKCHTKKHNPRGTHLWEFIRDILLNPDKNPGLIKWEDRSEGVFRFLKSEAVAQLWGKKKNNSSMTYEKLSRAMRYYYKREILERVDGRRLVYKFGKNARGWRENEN
# Outline: as §1
# [7] = molecular target: SPI1 (Homo sapiens, UniProt P17947 1-270); details: protein: recombinant; tags: N-terminal GST; dsDNA, one strand shown
# Outline: as §1
# [8] = molecular target: SPIB (Homo sapiens, UniProt Q01892 1-262); details: protein: recombinant; tags: N-terminal GST; dsDNA, one strand shown
# SPIB, sequence (Q01892 whole entry): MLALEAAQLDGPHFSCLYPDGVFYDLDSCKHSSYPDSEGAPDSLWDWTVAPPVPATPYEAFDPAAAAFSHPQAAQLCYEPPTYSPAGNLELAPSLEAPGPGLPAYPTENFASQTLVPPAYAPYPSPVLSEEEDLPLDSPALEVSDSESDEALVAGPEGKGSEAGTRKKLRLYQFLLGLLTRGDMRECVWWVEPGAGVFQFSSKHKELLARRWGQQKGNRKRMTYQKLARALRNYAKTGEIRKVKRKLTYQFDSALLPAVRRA
# Outline: as §1
# [9] = molecular target: T6, ELK3 (Homo sapiens, UniProt P41970 1-407); details: protein: recombinant; tags: N-terminal GST; dsDNA, one strand shown
# T6 sequence: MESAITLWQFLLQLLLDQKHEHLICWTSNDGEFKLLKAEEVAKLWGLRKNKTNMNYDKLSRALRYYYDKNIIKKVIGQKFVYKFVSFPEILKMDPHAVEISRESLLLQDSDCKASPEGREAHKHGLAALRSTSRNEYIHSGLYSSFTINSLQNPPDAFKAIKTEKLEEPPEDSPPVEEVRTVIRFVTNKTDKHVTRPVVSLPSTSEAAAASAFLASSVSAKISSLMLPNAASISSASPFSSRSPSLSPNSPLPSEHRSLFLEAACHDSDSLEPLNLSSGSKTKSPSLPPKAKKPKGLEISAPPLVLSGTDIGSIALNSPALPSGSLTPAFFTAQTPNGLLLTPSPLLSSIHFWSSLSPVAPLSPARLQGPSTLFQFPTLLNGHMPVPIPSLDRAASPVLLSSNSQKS
# Outline: as §1
# [10] = molecular target: T7, FEV (Homo sapiens, UniProt Q99581 1-238); details: protein: recombinant; tags: N-terminal GST; dsDNA, one strand shown
# T7 sequence: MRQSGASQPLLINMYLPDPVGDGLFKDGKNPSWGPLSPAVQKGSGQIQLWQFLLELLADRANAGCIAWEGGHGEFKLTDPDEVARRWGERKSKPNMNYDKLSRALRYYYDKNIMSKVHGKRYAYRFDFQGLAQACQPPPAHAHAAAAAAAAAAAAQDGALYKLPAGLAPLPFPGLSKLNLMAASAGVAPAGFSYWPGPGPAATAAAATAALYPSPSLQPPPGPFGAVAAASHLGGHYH
# Outline: as §1
# [11] = molecular target: ETV5 (Homo sapiens, UniProt P41161 1-510); details: protein: recombinant; tags: N-terminal GST; dsDNA, one strand shown
# ETV5, sequence (P41161 whole entry): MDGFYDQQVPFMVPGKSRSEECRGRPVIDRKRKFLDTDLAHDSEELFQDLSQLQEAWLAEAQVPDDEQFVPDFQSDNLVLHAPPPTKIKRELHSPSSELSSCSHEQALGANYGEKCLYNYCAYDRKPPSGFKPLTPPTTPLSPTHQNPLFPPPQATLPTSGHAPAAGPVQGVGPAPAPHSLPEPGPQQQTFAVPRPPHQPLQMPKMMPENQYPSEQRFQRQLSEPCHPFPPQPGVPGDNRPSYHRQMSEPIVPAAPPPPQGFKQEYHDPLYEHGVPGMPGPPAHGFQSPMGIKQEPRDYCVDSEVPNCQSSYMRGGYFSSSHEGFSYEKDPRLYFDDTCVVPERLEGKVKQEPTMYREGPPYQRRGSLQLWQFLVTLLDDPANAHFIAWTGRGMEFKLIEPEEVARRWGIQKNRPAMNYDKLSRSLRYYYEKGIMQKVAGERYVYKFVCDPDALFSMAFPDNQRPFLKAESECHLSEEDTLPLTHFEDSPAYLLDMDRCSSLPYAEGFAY
# Outline: as §1
# [12] = molecular target: HSF1 (Homo sapiens, UniProt Q00613 1-529); details: protein: recombinant; tags: N-terminal GST; chain copies: 3; dsDNA, one strand shown
# HSF1, sequence (Q00613 whole entry): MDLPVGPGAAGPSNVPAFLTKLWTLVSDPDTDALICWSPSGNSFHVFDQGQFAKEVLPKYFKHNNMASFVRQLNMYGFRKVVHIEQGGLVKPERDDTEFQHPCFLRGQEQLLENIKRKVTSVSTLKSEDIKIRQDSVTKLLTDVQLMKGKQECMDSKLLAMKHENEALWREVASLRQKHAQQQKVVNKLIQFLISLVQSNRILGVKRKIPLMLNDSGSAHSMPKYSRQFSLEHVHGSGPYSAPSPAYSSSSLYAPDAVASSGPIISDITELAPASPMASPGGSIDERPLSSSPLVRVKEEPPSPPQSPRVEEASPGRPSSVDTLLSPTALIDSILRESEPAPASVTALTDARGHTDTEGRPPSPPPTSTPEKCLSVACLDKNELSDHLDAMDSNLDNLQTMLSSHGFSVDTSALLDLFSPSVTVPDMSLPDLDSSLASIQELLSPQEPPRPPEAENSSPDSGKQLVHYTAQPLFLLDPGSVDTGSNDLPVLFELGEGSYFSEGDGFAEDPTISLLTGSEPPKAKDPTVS
# Outline: as §1
# [13] = molecular target: T8, SPIC (Homo sapiens, UniProt Q8N5J4 1-248); details: protein: recombinant; tags: N-terminal GST; dsDNA, one strand shown
# T8 sequence: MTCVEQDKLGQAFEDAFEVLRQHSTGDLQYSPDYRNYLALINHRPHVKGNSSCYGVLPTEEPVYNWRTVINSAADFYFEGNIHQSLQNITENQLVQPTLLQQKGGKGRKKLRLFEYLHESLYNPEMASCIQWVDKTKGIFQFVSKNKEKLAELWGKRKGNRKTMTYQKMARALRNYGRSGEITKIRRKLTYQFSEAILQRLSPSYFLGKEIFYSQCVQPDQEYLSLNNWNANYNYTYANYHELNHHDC
# Outline: as §1
# [14] = molecular target: ELF4 (Homo sapiens, UniProt Q99607 1-663); details: protein: recombinant; tags: N-terminal GST; dsDNA, one strand shown
# ELF4, sequence (Q99607 whole entry): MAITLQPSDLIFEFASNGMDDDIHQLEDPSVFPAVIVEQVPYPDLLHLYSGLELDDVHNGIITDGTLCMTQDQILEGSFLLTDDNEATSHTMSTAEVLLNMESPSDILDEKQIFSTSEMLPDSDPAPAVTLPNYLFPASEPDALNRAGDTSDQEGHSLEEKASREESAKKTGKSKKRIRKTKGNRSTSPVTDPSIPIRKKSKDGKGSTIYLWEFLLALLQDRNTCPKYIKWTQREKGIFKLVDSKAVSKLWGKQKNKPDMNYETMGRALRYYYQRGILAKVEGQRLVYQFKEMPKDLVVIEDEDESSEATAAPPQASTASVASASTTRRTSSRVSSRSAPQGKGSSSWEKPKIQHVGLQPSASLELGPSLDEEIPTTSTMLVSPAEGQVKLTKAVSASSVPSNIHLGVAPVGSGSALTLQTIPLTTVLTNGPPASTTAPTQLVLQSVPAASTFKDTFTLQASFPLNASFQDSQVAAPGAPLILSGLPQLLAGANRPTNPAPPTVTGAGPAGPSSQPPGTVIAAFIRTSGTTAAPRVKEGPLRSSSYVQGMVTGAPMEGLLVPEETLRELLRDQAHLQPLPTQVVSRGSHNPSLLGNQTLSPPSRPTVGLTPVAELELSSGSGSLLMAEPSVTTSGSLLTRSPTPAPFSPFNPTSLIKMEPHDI
# Outline: as §1
# [15] = molecular target: T9, ELK4 (Homo sapiens, UniProt P28324-2 1-405); details: protein: recombinant; tags: N-terminal GST; dsDNA, one strand shown
# T9 sequence: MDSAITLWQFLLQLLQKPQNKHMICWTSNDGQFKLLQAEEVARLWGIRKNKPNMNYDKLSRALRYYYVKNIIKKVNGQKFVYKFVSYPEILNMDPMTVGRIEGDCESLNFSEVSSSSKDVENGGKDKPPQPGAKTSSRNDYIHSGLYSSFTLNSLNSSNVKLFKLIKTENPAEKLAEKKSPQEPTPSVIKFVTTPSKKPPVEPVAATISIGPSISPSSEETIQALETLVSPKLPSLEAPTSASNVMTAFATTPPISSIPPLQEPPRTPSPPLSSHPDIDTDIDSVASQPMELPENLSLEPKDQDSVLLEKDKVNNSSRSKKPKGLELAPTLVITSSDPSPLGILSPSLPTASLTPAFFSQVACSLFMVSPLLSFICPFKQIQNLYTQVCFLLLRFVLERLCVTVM
# Outline: as §1
# [16] = molecular target: T10, ETV2 (Homo sapiens, UniProt O00321 1-342); details: protein: recombinant; tags: N-terminal GST; dsDNA, one strand shown
# T10 sequence: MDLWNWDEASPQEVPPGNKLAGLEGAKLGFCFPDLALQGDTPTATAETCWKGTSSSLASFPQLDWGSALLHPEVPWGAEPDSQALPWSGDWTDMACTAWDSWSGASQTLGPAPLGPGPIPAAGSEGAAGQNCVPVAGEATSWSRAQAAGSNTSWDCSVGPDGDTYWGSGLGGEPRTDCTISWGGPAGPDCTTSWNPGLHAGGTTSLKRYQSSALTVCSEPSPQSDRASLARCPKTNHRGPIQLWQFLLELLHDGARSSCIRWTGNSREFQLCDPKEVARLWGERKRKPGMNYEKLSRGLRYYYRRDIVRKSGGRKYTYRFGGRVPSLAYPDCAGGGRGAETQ
# Outline: as §1
# [17] = molecular target: T11, ELF3 (Homo sapiens, UniProt P78545 1-371); details: protein: recombinant; tags: N-terminal GST; dsDNA, one strand shown
# T11 sequence: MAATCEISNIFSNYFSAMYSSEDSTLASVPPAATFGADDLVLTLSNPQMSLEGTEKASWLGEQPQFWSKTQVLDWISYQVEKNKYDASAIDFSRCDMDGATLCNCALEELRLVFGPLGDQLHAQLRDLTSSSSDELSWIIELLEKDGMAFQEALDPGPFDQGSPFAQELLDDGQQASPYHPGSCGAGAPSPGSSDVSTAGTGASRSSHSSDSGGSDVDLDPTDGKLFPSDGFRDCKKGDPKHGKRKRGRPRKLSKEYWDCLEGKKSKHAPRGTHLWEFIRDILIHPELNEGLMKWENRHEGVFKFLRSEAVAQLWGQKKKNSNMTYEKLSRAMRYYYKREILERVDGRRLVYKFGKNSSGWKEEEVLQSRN
# Outline: as §1
# [18] = molecular target: CRX (Homo sapiens, UniProt O43186 1-299); details: protein: recombinant; tags: N-terminal GST; dsDNA, one strand shown
# CRX, sequence (O43186 whole entry): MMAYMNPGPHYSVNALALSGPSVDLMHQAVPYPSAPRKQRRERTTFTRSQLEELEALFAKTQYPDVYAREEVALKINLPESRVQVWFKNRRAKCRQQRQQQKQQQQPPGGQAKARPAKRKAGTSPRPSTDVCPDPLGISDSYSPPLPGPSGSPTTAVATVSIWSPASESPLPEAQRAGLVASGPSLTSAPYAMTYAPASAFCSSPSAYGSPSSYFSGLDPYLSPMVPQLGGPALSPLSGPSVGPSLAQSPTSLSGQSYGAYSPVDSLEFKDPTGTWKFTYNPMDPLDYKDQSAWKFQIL
# Outline: as §1
# [19] = molecular target: ETV1 (Homo sapiens, UniProt P50549 1-477); details: protein: recombinant; tags: N-terminal GST; dsDNA, one strand shown
# ETV1, sequence (P50549 whole entry): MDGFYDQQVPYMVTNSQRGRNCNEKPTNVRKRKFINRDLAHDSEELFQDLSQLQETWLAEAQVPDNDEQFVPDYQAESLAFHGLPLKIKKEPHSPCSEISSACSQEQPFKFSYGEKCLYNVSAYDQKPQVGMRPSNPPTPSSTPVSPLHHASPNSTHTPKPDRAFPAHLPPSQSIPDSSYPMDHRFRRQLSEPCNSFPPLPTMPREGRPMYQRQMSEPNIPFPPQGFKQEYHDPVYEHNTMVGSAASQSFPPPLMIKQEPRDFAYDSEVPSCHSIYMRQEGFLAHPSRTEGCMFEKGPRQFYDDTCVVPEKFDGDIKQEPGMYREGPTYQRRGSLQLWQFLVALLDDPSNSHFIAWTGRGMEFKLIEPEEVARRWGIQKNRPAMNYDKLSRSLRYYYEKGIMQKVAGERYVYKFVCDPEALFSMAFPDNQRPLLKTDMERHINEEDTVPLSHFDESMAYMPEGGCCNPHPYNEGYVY
# Outline: as §1
sequence,measurement,setting,value
TACCAA,binding signal,[1],"1.14 fold enrichment (6-mer frequency, TF over GST control)"
same,binding signal,[2],"1.17 fold enrichment (6-mer frequency, TF over GST control)"
same,binding signal,[3],"1.11 fold enrichment (6-mer frequency, TF over GST control)"
same,binding signal,[4],"1.18 fold enrichment (6-mer frequency, TF over GST control)"
same,binding signal,[5],"1.21 fold enrichment (6-mer frequency, TF over GST control)"
same,binding signal,[6],"1.13 fold enrichment (6-mer frequency, TF over GST control)"
same,binding signal,[7],"1.16 fold enrichment (6-mer frequency, TF over GST control)"
same,binding signal,[8],"1.13 fold enrichment (6-mer frequency, TF over GST control)"
same,binding signal,[9],"1.05 fold enrichment (6-mer frequency, TF over GST control)"
same,binding signal,[10],"1.14 fold enrichment (6-mer frequency, TF over GST control)"
same,binding signal,[11],"1.13 fold enrichment (6-mer frequency, TF over GST control)"
same,binding signal,[12],"1.14 fold enrichment (6-mer frequency, TF over GST control)"
same,binding signal,[13],"1.01 fold enrichment (6-mer frequency, TF over GST control)"
same,binding signal,[14],"1.2 fold enrichment (6-mer frequency, TF over GST control)"
same,binding signal,[15],"1.23 fold enrichment (6-mer frequency, TF over GST control)"
same,binding signal,[16],"1.09 fold enrichment (6-mer frequency, TF over GST control)"
same,binding signal,[17],"1.05 fold enrichment (6-mer frequency, TF over GST control)"
same,binding signal,[18],"1.25 fold enrichment (6-mer frequency, TF over GST control)"
same,binding signal,[19],"1.11 fold enrichment (6-mer frequency, TF over GST control)"
